Source: PubChem BioAssay
HCMV inh: human cytomegalovirus inhibition. activity change, negative = inhibition, % at 57.5 µM. HFF cells, HCMV-luciferase reporter, 72 h; hits give low values. hit rate 4.5% among 410,000; in the data active = activity change below about -60%; inconclusive = no clear call, values can overlap the other calls; inactive = above about -39%
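Compounds were evaluated in HFFs infected with an HCMV luciferase reporter virus (MOI 1 PFU/cell). Luciferase in lysates collected 72 h post infection served as the replication measure.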
Pf growth 48h: inhibits P. falciparum growth in the first generation, 48 h; hit rate 5.9% among 310,000; P. falciparum luciferase growth in erythrocytes, 48 h; Potency, µM (series often up to 28.7 µM), inactives show at the top dose activity change, negative = inhibition, usual class: inhibitors; also: potency is read from the fitted curve at half-maximal effect
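Erythrocytes infected with P. falciparum carrying an integrated firefly luciferase reporter (2% hematocrit, 0.1% parasitemia final) were exposed to compounds in RPMI 1640 with 0.5% Albumax at 37 C, 5% CO2. Growth inhibition was scored as reduced luminescence.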
Giardia FBPA inh: blocks Giardia fructose-bisphosphate aldolase activity | purified Giardia FBPA | A8B2U2 | AID 2451 | Potency, µM (highest dose often 59.6 µM), without a hit: top-dose activity, negative = inhibition, actives largely listed as inhibitors | hit rate 0.71% among 290,000; also: potency is read from the fitted curve at half-maximal effect; nearly all actives have a fitted effect of over 55% in size
Target sequence (A8B2U2 whole entry, looked up): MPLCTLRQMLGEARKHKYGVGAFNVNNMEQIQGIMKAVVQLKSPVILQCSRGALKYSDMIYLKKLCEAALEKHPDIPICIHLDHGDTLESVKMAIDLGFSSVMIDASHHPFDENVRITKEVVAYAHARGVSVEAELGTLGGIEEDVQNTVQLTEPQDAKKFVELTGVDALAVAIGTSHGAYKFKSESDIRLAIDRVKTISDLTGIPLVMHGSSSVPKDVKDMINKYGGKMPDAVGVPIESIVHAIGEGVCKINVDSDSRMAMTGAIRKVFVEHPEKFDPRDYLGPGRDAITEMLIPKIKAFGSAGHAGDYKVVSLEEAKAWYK
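Giardia FBPA (40 nM reagent) was preincubated 10 min at RT with compound (up to 57.5 uM final), then substrate plus GAPDH/TPI/NAD/arsenate coupling system with diaphorase/resazurin was added; resorufin fluorescence (525/598 nm) was read after 20 min.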
Sm TGR block: blocks Schistosoma mansoni thioredoxin glutathione reductase. purified TGR, DTNB reduction, TNB absorbance 405 nm. AID 485364. Potency, µM (titrated, usually from 114 µM), for inactives: top-dose activity change, negative = inhibition, usual class: inhibitors. Q962Y6. hit rate 3% among 360,000; also: potency is read from the fitted curve at half-maximal effect; nearly all actives have a fitted effect of over 60% in size
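TGR 20 nM + NADPH 100 uM (dispensed conc.), cpd preinc 15 min RT; start with NADPH (500 uM addition) then DTNB (15 mM addition). Kinetic TNB absorbance, 405 nm filter. Four-parameter Hill fit across titration.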
Pf growth 96h: P. falciparum growth inhibition at 96 hour, primary screen for plastid delayed-death inhibitors; hit rate 6.9% among 320,000; P. falciparum luciferase reporter growth, 96 h; AID 504834; Potency, µM (doses to about 28.7 µM), for the others: at the highest dose activity change, negative = inhibition, actives largely listed as inhibitors; also: potency is read from the fitted curve at half-maximal effect
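Luminescence readout: decreased luciferase signal marks inhibited growth of reporter-expressing P. falciparum in infected red cells (2% hematocrit, 0.05% parasitemia final), exposed to compound two generations (96 h, 37 C, 5% CO2).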
The depositor's hits bear a star; ? = inconclusive; · = no result given; [ ] = dose if it differs, or a comment. Rows were chosen to be rich in hits. Some 14% of all compounds tested hit in one or more screens of this group. Unless noted, calls follow the shape of the dose curve; as a rule, active = well fitted curve in the direction sought with a large enough effect; inconclusive = small, poorly fitted or top-dose-only effect, or another doubt; inactive = no such curve, though single readings can be large; an effect the other way counts as inactive or inconclusive. % is scaled to controls: 0 for no effect and ±100 for the full control effect.

SMILES	HCMV inh	Pf growth 48h	Giardia FBPA inh	Sm TGR block	Pf growth 96h
C=C(C)c1cccc(C(C)(C)NC(=O)NCC2CCCO2)c1 (centres undefined)	-6	7.4µM*	2%	?	96%
CSc1cccc(NC(=O)c2nnn(CC(=O)Nc3cc(C)cc(C)c3)c2N)c1	-33	23%	-9%	-2%	-2%
CC(Cc1ccccc1Sc1ccccc1)N(C)C (centres undefined)	-63*	?	4%	4%	?
CC(Cl)C(=O)NC(=O)NC12CC3CC(CC(C3)C1)C2 (centres undefined)	-33	?	-2%	-15%	13µM*
CC(=O)c1ccc(-c2ccc(C(=O)NCC(c3ccc(F)cc3)N3CCOCC3)o2)cc1 (centres undefined)	5	-22%	·	-32%	?
CC(C)c1ccc(-c2noc(SCC(=O)N3CCCCC3)n2)cc1	18	·	·	15%	·
CCOc1ccc(C(=O)c2cc([N+](=O)[O-])ccc2N2CCOCC2)cc1	-90*	-30%	1%	5%	62%
COC(=O)c1cccnc1Oc1ccccc1	36	?	7%	16%	0.66µM*
Cc1oc(-c2ccccc2F)nc1CS(=O)(=O)CC(=O)NCCCN1CCN(C)CC1	-24	-3%	16%	-20%	10µM*
COc1ccc(NC(=O)CSc2nc3ccccc3c(=O)n2CCCN2CCOCC2)c(OC)c1	?	?	-2%	2%	?
O=C(CN(Cc1ccco1)C(=O)c1ccccc1F)Nc1ccccc1C(F)(F)F	-15	-7%	·	-20%	?
COC(=O)C1=C(c2ccccc2)c2ccccc2S(=O)(=O)N1CC(=O)Nc1cccc(C(C)=O)c1	?	·	·	-1%	·
COc1ccccc1C(=O)NCCC(=O)Nc1ccc(S(=O)(=O)N2CCC(C)CC2)cc1	-24	?	·	2%	?
COc1ccc(CC(=O)OCN2C(=O)c3ccccc3C2=O)cc1	-26	37%	3%	2%	14%
C[N+]1(C)[C@@H]2CC[C@H]1CC(OC(=O)[C@@H](CO)c1ccccc1)C2 (some centres undefined)	-24	23%	-12%	8.9µM*	9%
CC1CCC2C(=O)N3C(CCC(C)[C@@H]3c3ccc(-c4ccco4)cc3)C(=O)N2C1c1cccc(N2CCCC2=O)c1 (some centres undefined)	·	·	-7%[12.9 µM]	·	·
O=C1CC(c2nc3ccccc3[nH]2)CN1c1cccc(C(F)(F)F)c1 (centres undefined)	-96*	2%	3%	-7%	?
CCN(CC)CCNC(=O)c1ccccn1	21	-17%	-6%	1%	-25%
COc1ccc2cccc(N3CCN(CCNC(=O)c4ccc(F)cc4)CC3)c2c1	·	·	-7%	·	·
O=S1(=O)N=C(c2ccccc2)C=C(c2ccccc2)N1	-20	·	·	·	·
CCOC(=O)N1CCN(C(=O)CSCc2nc(-c3ccccc3F)oc2C)CC1	-80*	-18%	0%	6%	?
O=C(CSc1oc(-c2cccs2)nc1S(=O)(=O)c1ccccc1)NC1CCCCC1	-35	?	-4%	11%	·
Fc1ccccc1OCCSc1ncnc2nc[nH]c12	-7	62%	2%	·	4.7µM*
COc1ccccc1C(CNC(=O)c1ccc(-c2ccccc2Cl)o1)N1CCCC1 (centres undefined)	-35	15µM*	·	-1%	10µM*
O=C(NCC(c1cccnc1)N1CCN(Cc2ccccc2)CC1)C(=O)Nc1ccc(Cl)cc1 (centres undefined)	?	·	·	6%	·
SMILES	HCMV inh	Pf growth 48h	Giardia FBPA inh	Sm TGR block	Pf growth 96h
C=CCc1ccccc1OCC(O)CNC1CCCC1 (centres undefined)	0	?	·	2%	?
COc1ccc(CS(=O)(=O)CC(C)(O)c2ccccc2Cl)cc1 (centres undefined)	7	1%	9%	10%	5%
O=C(NCc1ccc2c(c1)OCO2)Nc1ccc([N+](=O)[O-])cc1	-61*	?	-4%	-5%	?
O=C(Nc1ccccc1)N1CC=C(c2ccc(F)cc2)CC1	30	10µM*	?	-23%	·
COc1ccc(NS(=O)(=O)c2cc(NC(=O)COc3ccc(OC)cc3)ccc2N2CCOCC2)cc1	22	·	·	·	·
O=C(O)c1ccc(N2C(=O)CC(N3CCC(c4nc5ccccc5[nH]4)CC3)C2=O)cc1 (centres undefined)	19	?	?	22µM*	5%
O=C1Nc2ccc(NS(=O)(=O)c3cccs3)c3cccc1c23	12	7%	8.9µM*	-4%	10µM*
O=C(CSc1nnc(-c2ccco2)n1Cc1ccccc1)NC(=O)NCc1ccccc1	16	?	2%	0%	12µM*
COCCn1c(SCC(=O)N2CCCC2)nnc1C(C)C	-19	31%	-2%	0%	5.2µM*
NC(=O)C1CCN(c2ccnc3cc(Cl)ccc23)CC1	19	?	-3%	-6%	12µM*
Cc1ccc2c(c1)C(=O)C(=O)N2Cc1ccc(Br)cc1	-76*	·	·	·	·
CC1CC(C)CN(C(=O)c2nn(C)c3c2CS(=O)(=O)c2ccccc2-3)C1 (centres undefined)	-17	25%	11%	-6%	?
COc1ccc(C2/C=C\CN(C(=O)C3CC3)C(Cc3ccccc3)C(=O)N2Cc2ccc(F)cc2)cc1 (centres undefined)	·	·	-5%	·	·
c1ccc(-n2cnnc2SCc2cn3cccnc3n2)cc1	0	10%	-8%	-1%	?
CC(=O)N1c2ccc(S(=O)(=O)NCC3CCC(C(=O)Nc4ccccc4C)CC3)cc2CC1C (centres undefined)	7	·	·	1%	·
Cc1ccc(Cc2c(C)nc3nc(SCC(=O)NCCN4CCCCCC4)nn3c2C)cc1	-10	·	·	·	·
CC(=O)c1cccc(-c2ccnc3c2CC(C(=O)NCc2ccncc2)O3)c1 (centres undefined)	3	·	·	·	·
COc1ccc(-n2nc([N+](=O)[O-])c(=NCc3ccc4c(c3)OCO4)n2O)cc1	-10	243%	0%	-4%	7.4µM*
Cc1nc(-c2cccc(S(=O)(=O)N3CCOCC3)c2)cs1	72	13µM*	-2%	-12%	72%
Cc1cc(C)cc(N=c2c([N+](=O)[O-])nn(-c3ccc4c(c3)OCCO4)n2O)c1	0	49%	-19%	3%	39%
CC(C)NC[C@@H](O)COc1cccc2ccccc12	?	9.3µM*	-2%	-8%	?
C#CCOCCOCCOCCNc1nc(N2CCN(C(=O)Cn3cc(CCCN=C(N)N)nn3)CC2)nc(N2CCN(C(=O)[C@H]([C@@H](C)CC)n3cc(CCCN=C(N)N)nn3)CC2)n1	·	1.2µM*	26%	?	0.037µM*
CCCCn1c(-c2ccc(F)c(F)c2)nc2cc3[nH]c(=O)c(C(C)C)nc3cc21	-7	-80%	-13%	-15%	?
CN1CC[C@@]2(C)c3cc(O)ccc3N(C)[C@@H]12	-32	·	4.5µM*	·	·
